Data on 47 molecules can be found in PubChem BioAssay AID504648 (National Center for Advancing Translational Sciences (NCATS), 2011).

In all, about 390,000 compounds went through this assay and about 610 (0.16%) were called active. About 4% were inconclusive and are not listed. Calls come from the whole dose curve; as a rule, active = well fitted inhibition curve with a large enough effect; inconclusive = small, poorly fitted or top-dose-only effect, or effect the other way, or another doubt; inactive = no such curve, though single readings can be large or run the other way. What follows is part of a selection rich in actives, with near analogues and random picks from the rest.
% is set by controls: 0 for no effect and ±100 for the full control effect; potency is the fitted concentration of half-maximal effect.

The assay can be described thus: Nrf2 qHTS screen for inhibitors: counterscreen for cytotoxicity. Particulars: A549 ARE-Fluc cells, CellTiter-Fluor viability, 18-24 h; series mostly up to 46 µM; activity change, negative = cytotoxicity: at the top concentration. From the text:
NIH Molecular Libraries Probe Production Network [MLPCN]
NIH Chemical Genomics Center [NCGC]
Assay Provider: Shyam Biswal, Johns Hopkins University
Nrf2 is a transcription factor that maintains cellular redox homoestasis and protects cells from xenobiotics. Nrf2 binds to the antioxidant response element (ARE) to induce gene expression of a broad spectrum of genes that encode for antioxidants. […] Finding a small molecule that act as an inhibitor of Nrf2 function would represent a novel therapeutic target that could lead to improvement in survival of patients undergoing chemo- and/or radio- therapy.
So here we implemented a counterscreen to weed out the cytotoxic compounds.
1. Shibata, T., et al., Genetic Alteration of Keap1 Confers Constitutive Nrf2 Activation and Resistance to Chemotherapy in Gallbladder Cancer. Gastroenterology, 2008.
2. Sjoblom, T., et al., The consensus coding sequences of human breast and colorectal cancers. Science, 2006. 314(5797): p. 268-74.
NCGC Assay Protocol Summary:
A concentration-response assay was performed with A549 ARE_Fluc cells which are suspended in 5% FBS OPTI-MEM. Five uL were dispensed into 1536-well white TC-treated plate using the Kalypsys dispenser to achieve a density of 5000 cells/well in all columns except column 1. The plate is incubated at 37deg C at 5% CO2 for 2 hours before 23 nL of compounds are added with the Kalypsys pin tool equipped with a 1,536-pin array containing 10-nL slotted pins (FP1S10, 0.457-mm diameter, 50.8 mm long; V&P Scientific). The control compounds Budesonide and Staurosporine are both added at a concentration of 2mM and Budesonide is also added as a 1:10 titration, starting at 200uM, to achieve dose-response. After an 18-24 hour incubation at 37deg C at 5% CO2, 5ul of medium is added to column 1. Afterwards 1ul of 5x of CellTiter-Fluor (Promega) is added to every well. The plate is then incubated at 37deg C at 5% CO2 for 30 minutes before they are read on the ViewLux (Perkin Elmer) for a fluorescent read Ex=405(10)/Em=525(10) for a 3 second exposure, 2x binning, and high gain. Then 3 uL of 3x BugLite is dispensed into all wells and the plate is incubated at ambient room temperature for 15 minutes. Afterwards another ViewLux read is performed using the clear filter to get a luminescent read with the settings of 40 second exposure, 2x binning, and high gain. Cytotoxicity is assessed through the first fluorescent read and then biochemical activity against Nrf2 is measured in the luminescent read.
For the molecule `O=S(=O)(Nc1cccc2cccnc12)c1cccc2cccnc12`, the “activity change, negative = cytotoxicity” value is -15.4% (inactive). Take `O=C(Nc1ncc([N+](=O)[O-])s1)C1COc2ccccc2O1` (configuration not stated): the Potency is 20.6 µM (active). As to `O=C1CSC2(C(=O)N(Cc3ccccc3)c3ccccc32)N1c1cccc(F)c1` (configuration not stated), the “activity change, negative = cytotoxicity” value was -6.81% (inactive). As to `Cc1ccc(NC(=O)c2cc(S(=O)(=O)NCCC3=CCCCC3)ccc2F)cc1C`, the “activity change, negative = cytotoxicity” value is -27.7% (inactive). Regarding `CC(=O)N1CCCc2ccc(NS(=O)(=O)c3ccc(F)cc3F)cc21`, the “activity change, negative = cytotoxicity” value is -2.91% (inactive). Take `COc1ccc(-c2ccc(OC)c(C3C4C=CCC(C)C4C(=O)N3Cc3ccccc3)c2)cc1C` (configuration not stated): the “activity change, negative = cytotoxicity” value was 9.58% (inactive). Still for that read-out and setting: as for `COc1ccc(S(=O)(=O)N2CCCC(C(=O)Nc3ccc(NC(=O)c4ccccn4)cc3)C2)cc1` (configuration not stated), the figure is -6.09% (inactive).

Take `CCCCCCC1(C)NC(c2ccc3c(c2)OCO3)=CC(c2ccccc2O)N1` (configuration not stated): the “activity change, negative = cytotoxicity” value was 1.15% (inactive). Same read-out and setting: the figure for `COc1ccc(C(CCN2CCOCC2)c2c(OC)cc(OC)c3c2OC(=O)CC3c2ccc(OC)cc2)cc1` (configuration not stated) is -15.8% (inactive). For `CN=C1C=C/C(=N/N=c2\ccn(O)cc2C)C=C1C`, the Potency was 16.4 µM (active). `CCO/C=C1\C(=O)N(c2ccc(OCC)cc2)C(=O)c2ccccc21`: the “activity change, negative = cytotoxicity” value is 1.75% (inactive). For `CCOC(=O)C1CCN(c2ncnc3c2c(-c2ccccc2)cn3-c2cccc(C)c2)CC1`, the “activity change, negative = cytotoxicity” value is -2.99% (inactive). Same read-out and setting: the figure for `COc1cc(NS(=O)(=O)c2ccc3c(c2)OCC(C(=O)N2CCCC2)O3)cc(OC)c1` (configuration not stated) is 11.7% (inactive).

`CCOc1ccc(N=Cc2c(O)n(-c3cccc(C)n3)c(=O)c3ccccc23)cc1`: the Potency was 18.4 µM (active). For the molecule `O=C(CNC(=O)c1ccc(Cl)cc1Cl)OC(C(=O)Nc1cc(C(F)(F)F)ccc1Cl)c1ccccc1` (configuration not stated), the “activity change, negative = cytotoxicity” value is 4.24% (inactive). As for `COCC(C)NCc1cc(Br)ccc1OC` (configuration not stated), the Potency entry was “inactive”. As for `COc1ccc(NC(=O)CSc2nc3ccccc3n2CC(=O)N2CCCCC2C)cc1` (configuration not stated), the “activity change, negative = cytotoxicity” value is 2.61% (inactive). The same measure, in the same setting: as for `COc1ccc(-c2nnc(SCC(=O)Nc3ccccc3C)o2)cc1OC`, the figure is 8.42% (inactive).

As to `C/C(Cc1ccccc1)=N\NC(=O)CNC(=O)c1ccccc1Cl`, the “activity change, negative = cytotoxicity” value is 0.489% (inactive). As for `CC(=O)NC(c1cccs1)c1cc(Cl)c2cccnc2c1O` (configuration not stated), the Potency entry was “inactive”. `CCN(CC)C(=O)CSc1nc2ccsc2c(=O)n1Cc1ccccc1Cl`: the “activity change, negative = cytotoxicity” value is -0.0336% (inactive). In the case of `Cc1oc2c(c1C(=O)N1CCOCC1)C(=O)c1ccccc1C2=O`, the Potency was 16.4 µM (active). For the molecule `COc1ccc(Cn2c(=O)[nH]c3cc(C(=O)N4CCN(C(=O)c5ccco5)CC4)ccc3c2=O)cc1`, the “activity change, negative = cytotoxicity” value was 0.466% (inactive).

Regarding `Cc1c(N=Nc2ccc(N(C)C)cc2)c(=O)n(-c2ccccc2)n1C`, the Potency was 18.4 µM (active).

`CCOc1ccc(-c2n[nH]c3c2C(c2ccccc2OC)N(c2ccc(Br)cc2)C3=O)cc1` (configuration not stated): the Potency result is “inactive”. With `O=C(NNC(=O)c1cccc(S(=O)(=O)Nc2ccc(Cl)cc2)c1)c1ccc(=O)[nH]c1`, the “activity change, negative = cytotoxicity” value was 7.7% (inactive). As for `COC(=O)CCc1ccccc1S(=O)(=O)N(CCC(=O)OC)Cc1ccccc1`, the “activity change, negative = cytotoxicity” value was -2.64% (inactive). For `COc1cc(NC(=O)c2[nH]cnc2C(N)=O)cc(C(=O)Nc2cccc(C(F)(F)F)c2)c1`, the Potency was 20.6 µM (active). For `O=C1C(F)N([S+](=O)([O-])c2ccc3c(c2)OCCO3)CCN1[S+](=O)([O-])c1c(F)cccc1F` (configuration not stated), the “activity change, negative = cytotoxicity” value was 1.53% (inactive). Take `O=C(c1ccco1)N(Cc1cccs1)c1ccc(O)cc1`: the “activity change, negative = cytotoxicity” value is 18.3% (inactive). In the case of `CCOc1ccc(NC(=O)CSc2nnc3c(n2)[nH]c2ccc(S(=O)(=O)N4CCOCC4)cc23)cc1`, the “activity change, negative = cytotoxicity” value was 5.87% (inactive).

As to `C=CC(=O)Nc1ccc(Nc2ccnc(Nc3ccc(N4CCN(C)CC4)cc3)n2)cc1`, the Potency was 9.2 µM (active). Turning to `COc1cc(/C=N/NC(=O)Nc2ccccc2)ccc1OCCOc1ccccc1C`, the Potency was 5.8 µM (active).

Take `Cc1cc(C)n2ncc(C(=O)Nc3cccc(C#N)c3)c2n1`: the “activity change, negative = cytotoxicity” value was -5.38% [at 9.26 µM] (inactive). Same read-out and setting: the figure for `N#CN1CCC(NC(=O)c2ccc(F)cc2)CC1` is 0.665% (inactive); for `Cc1ccc(C)c(N2CCN(C(=O)Cn3nc(C)c4sc5ccccc5c4c3=O)CC2)c1` it is -0.191% (inactive); for `C=C1CCN(C(CC(C)C)C(=O)N2CCOCC2)S(=O)(=O)c2ccccc21` (configuration not stated) it is 5.21% (inactive). For `Cc1cccc(NC(=O)c2ccc3nc(C(C)C)oc3c2)c1C`, the “activity change, negative = cytotoxicity” value was -2.46% (inactive).

`COc1ccc(-c2nc(=N)sn2-c2ccccc2)cc1`: the “activity change, negative = cytotoxicity” value was -0.495% (inactive). As for `C/C(=N/NC(=O)CSc1ccccn1)c1ccc([N+](=O)[O-])cc1`, the “activity change, negative = cytotoxicity” value is -8.17% (inactive).

For the molecule `Cc1ccc(NC(=S)N2CCN(c3ncccn3)CC2)cc1C`, the “activity change, negative = cytotoxicity” value was 7.48% (inactive).

As to `COC(=O)Cc1csc(/N=C/c2c(O)n(-c3cccc(C(F)(F)F)c3)c(=O)c3ccccc23)n1`, the “activity change, negative = cytotoxicity” value was -0.417% (inactive). In the case of `O=C1Nc2ccc(Br)cc2/C1=N/N=C/C1=C(N2CCOCC2)C(=C\c2ccccc2)/CC1`, the Potency was 18.4 µM (active).

Consider `COc1ccccc1CNc1ccc(-c2nc(-c3ccccc3C)no2)cc1[N+](=O)[O-]`, for which the “activity change, negative = cytotoxicity” value is -0.21% (inactive). On the same count and under the same terms, as for `COc1ccc(-c2ccc(C3C4C=CCCC4(C)C(=O)N3Cc3ccccc3)c(F)c2)cc1OC` (configuration not stated), the figure is -6.6% (inactive); as for `Cc1ccc(-c2nc(CS(=O)(=O)CC(=O)NCc3ccccc3Cl)c(C)o2)cc1`, -3.48% (inactive); as for `CC(=O)Nc1ccc(C(=O)Nc2cccc(S(=O)(=O)NC3=NCCC3)c2)cc1`, -0.73% (inactive).
